HDAC3 inhib: inhibitors of human histone deacetylase 3. recombinant HDAC3, fluorogenic peptide/trypsin coupled, fluorescence. inhibition, % at 8.3 µM. AID 2718. 0.15% of 320,000 active; in the data active means inhibition above about 26%, passing the limit was not always enough; inconclusive means no clear call, values can overlap the other calls
GRK2 aptamer HTS: inhibitors of human GRK2 displacing RNA aptamer | AID 488847 | bead flow cytometry, FAM-aptamer displacement from GRK2 | P25098 | inhibition of aptamer binding, % at 10 µM | 0.59% of 330,000 active;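 active means inhibition of aptamer binding above 40%, roughly 3 SD of noise, on plates passing a quality check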;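 further: median bead fluorescence of bound FAM aptamer so fluorescent compounds give negative values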
Rtt109 HAT inh: inhibitors of Candida albicans Rtt109/Vps75 histone acetyltransferase; purified Rtt109/Vps75, ThioGlo CoA-SH fluorescence, 4 h; inhibition, % at 34.9 µM; 0.16% of 330,000 active;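 active means inhibition of at least 50% in every replicate; inconclusive means best replicate reaches 50% inhibition but some replicates fall short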
Efflux pump mplx: blocks antifungal efflux pumps in multiplex yeast assay; S. cerevisiae Candida pump triplex, Nile Red efflux; inhibition, % at 10 µM; 0.44% of 330,000 active;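 active means plate passing quality check with inhibition over a set limit, or well fluorescence over plate mean plus 4 SD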;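 further: Nile Red retained in pooled yeast measured as flow cytometry median fluorescence; 0% = buffer negative control and 100% = Enniatin B positive control; higher means more Nile Red kept so more efflux inhibition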
Rce1 inh: blocks yeast Ras-converting enzyme. yeast membranes, quenched prenylated peptide cleavage fluorescence. 0.27% of 290,000 active. calls only. Q03530;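 active means fall in fluorescence gain of 50% or more versus controls, with final raw signal at or below 3038400; inconclusive means same 50% fall but final raw signal above 3038400; inactive means fall in fluorescence gain under 50%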;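 further: plate controls were neutral control wells for no effect and wells lacking membranes for full effect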
Target sequence (Q03530 whole entry, looked up): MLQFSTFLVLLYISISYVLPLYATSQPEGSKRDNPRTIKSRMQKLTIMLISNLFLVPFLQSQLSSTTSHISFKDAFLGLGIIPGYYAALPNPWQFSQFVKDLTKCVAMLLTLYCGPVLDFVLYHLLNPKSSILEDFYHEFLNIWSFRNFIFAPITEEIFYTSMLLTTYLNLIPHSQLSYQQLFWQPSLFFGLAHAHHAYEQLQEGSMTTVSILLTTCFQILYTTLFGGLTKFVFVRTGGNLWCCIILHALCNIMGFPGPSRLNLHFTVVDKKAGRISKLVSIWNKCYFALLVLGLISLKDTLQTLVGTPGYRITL
ALR H2O2 inh: human ALR oxidase inhibition via reduced H2O2. purified ALR, DTT oxidation, H2O2 HRP-luminol luminescence. inhibition, % (no concentration beside the values). P55789. 3.8% of 290,000 active;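 active means mean replicate inhibition above about 79%, with every replicate also reaching it, limit read from the data; inconclusive means only one of the two criteria met; inactive means mean below limit and not every replicate reaching it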
Target sequence (P55789 whole entry, looked up): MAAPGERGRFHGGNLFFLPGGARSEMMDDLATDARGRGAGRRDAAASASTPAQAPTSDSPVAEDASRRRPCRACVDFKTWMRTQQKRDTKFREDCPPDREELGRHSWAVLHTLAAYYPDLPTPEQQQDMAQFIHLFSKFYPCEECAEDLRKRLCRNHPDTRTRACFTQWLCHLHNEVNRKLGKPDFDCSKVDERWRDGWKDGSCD
The depositor's hits bear a star; i = inactive; u = inconclusive; x = not tested or not shown. An excerpt weighted towards active compounds, which were near 4.5% of everything screened.

SMILES	HDAC3 inhib	GRK2 aptamer HTS	Rtt109 HAT inh	Efflux pump mplx	Rce1 inh	ALR H2O2 inh
O=C(O)/C=C\c1cccc(-n2nnnc2SCc2ccccc2F)c1	4	2	6	0	i	2
COc1cccc(CN(C)C(=O)c2ccc(Cl)c(S(=O)(=O)N3CCCCCC3)c2)c1OC	x	x	7	x	x	x
CC(C)NC(=O)c1ccc(CSCc2ccccc2Cl)o1	-2	2	-4	0	i	99*
CS(=O)(=O)N1CCN=C1SCc1ccccc1	0	1	10	0	i	-3
COc1ccc2nc(N3C(=O)CNC3=S)sc2c1	12	0	-4	0	i	x
CC(C)(C)c1cc(-c2n[nH]c(=S)n2-c2ccccc2F)n[nH]1	1	0	2	0	i	91*
O=C(C[n+]1cc(-c2ccc(Cl)cc2)n2c1CCC2)Nc1nc(-c2ccccc2)cs1	-1	0	16	0	i	94*
Nc1cc([N+](=O)[O-])ccc1Nc1ccc(O)cc1	4	3	7	0	i	99*
CN(C)CCCN1c2ccccc2Sc2ccc3ccccc3c21	x	x	10	x	x	x
O=c1/c(=C/c2ccc([N+](=O)[O-])cc2)sc2n1CCCN=2	5	0	-6	0	i	-3
CCOC(=O)c1c(C)n(C)c2cc(Br)c(O)c(O)c12	2	4	8	0	i	7
Cc1cccn2cc(CSc3ccccc3N)nc12	-8	21	3	0	i	81*
CC(C)(C)c1nc(SCC(=O)Nc2ccc(N3CCOCC3)cc2)c2ccccc2n1	4	0	3	0	i	98*
O=C(c1ccc(NC(=O)C(c2ccccc2)c2ccccc2)cc1)c1ccc(C(=O)O)c(C(=O)O)c1	4	1	1	0	i	94*
COCCn1c(SCC(=O)NC(=O)Cc2ccccc2)nc2ccccc2c1=O	2	2	2	0	x	2
COc1ccc(N=c2oc3ccccc3cc2C(=O)Nc2ccccn2)cc1OC	2	72*	x	1	i	-1
O=C(CSCc1ccc(Br)cc1)NC1CC1	0	0	8	0	i	x
CC(C)Cn1c(SC(C)C(=O)Nc2ccc(N3CCOCC3)cc2)nc2ccccc21 (centres undefined)	2	2	4	0	i	-4
O=C(CSc1nc2c(c(=O)n1-c1ccc(Br)cc1)SCC2)Nc1nccs1	-4	3	6	0	i	99*
CC[C@@]1(C(=O)OC)N[C@H](CN(C)C(=O)NC(C)C)[C@@H]2C(=O)N(C)C(=O)[C@@H]21	0	1	11	0	x	x
Cc1cc2c(NCc3ccccc3)ncnc2s1	7	1	0	0	i	-5
CSc1sc(C(=O)Nc2ccc(F)cc2F)c2c1C=CCC2	-1	2	34	0	i	-1
Cc1cc(C)cc(N(C(=O)c2sc(C)nc2C)C(C(=O)NC(C)(C)C)c2ccncc2)c1 (centres undefined)	1	3	-5	0	i	x
Cc1cccc(-c2nc(CS(=O)CC(=O)N3CC(C)CC(C)C3)c(C)o2)c1 (centres undefined)	4	0	-4	0	i	96*
CCOc1cc(N2CCOCC2)c(OCC)cc1NC(=O)COC(=O)c1ccc([N+](=O)[O-])o1	x	4	-6	0	x	x
SMILES	HDAC3 inhib	GRK2 aptamer HTS	Rtt109 HAT inh	Efflux pump mplx	Rce1 inh	ALR H2O2 inh
CCOC(=O)C1=C(Cc2ccc(F)cc2)C(=O)c2ccccc2C1=O	14	0	2	0	i	64
Cc1nc(NC(=O)CSc2nc(N)cc(N)n2)sc1C	-12	2	6	0	i	94*
CN(C)c1ccc(C2OC(=O)C3(CCCC3)C(=O)C2(C)C)cc1 (centres undefined)	-1	0	-1	0	i	94*
CN(Cc1c(C(=O)N/N=C/c2ccccc2)nnn1-c1nonc1N)c1ccccc1	6	3	11	0	i	0
COc1cccc(N=C2SC(CC(=O)Nc3ccccc3)C(=O)N2Cc2ccccn2)c1 (centres undefined)	-5	0	-2	0	i	71
N#C/C(=N\Nc1ccc(Cl)cc1)C(N)=S	13	1	4	0	i	94*
NNC(=O)c1cc2sccc2s1	-4	1	-13	0	i	98*
Cc1cc(C(=O)CSc2nnnn2-c2ccc(O)cc2)c(C)n1C	-2	0	-8	0	x	89*
COCC(=O)Nc1ccc(C(=O)Nc2ccccc2Cl)cc1	2	1	x	0	i	0
COc1cc(/C=N/N2CCN(c3ccccc3OC)CC2)ccc1O	7	4	32	0	i	99*
CCS(=O)(=O)NCc1ccc2[nH]c3c(c2c1)CCCC3	8	0	x	1.3*	i	-95
N#CCC(=O)Nc1ccc(C(=O)OCC(=O)N2CCN(C(=O)c3ccco3)CC2)cc1	-2	0	-7	0	x	100*
COc1cc(SC)ccc1C(=O)N1CCN(S(=O)(=O)/C=C/c2ccccc2)CC1	x	0	-8	0	x	x
Cc1c(C(=O)N(C)C(C)c2ccccn2)oc2c(F)cccc12 (centres undefined)	-2	0	0	0	i	2
Cc1nnc2sc(SCc3ccc(Br)cc3)nn2c1=O	-14	0	-24	0	i	49
O=C(/C=C/c1cn(CC(O)CN2CCCCC2)c2ccccc12)c1ccccc1 (centres undefined)	x	x	53*	x	i	x
CC/C(=N/OC(=O)c1cccc(C)c1)C(=O)c1cccs1	20	1	1	0	i	91*
O=C(CN1CCOc2ccccc21)NC1CC1	-5	3	-3	0	i	87*
CN1CCN(/N=C/c2ccc(N(C)c3ccccc3)cc2)CC1	6	0	-24	0	i	99*
Cn1cc(Br)c(C(=O)NNC(=O)Nc2ccccc2C(F)(F)F)n1	2	0	0	0	i	x
NNC(=O)c1cc2ccccc2cc1O	-4	0	-1	0	i	2
CCOC(=O)CSC1=Nc2ccccc2C2=NC(CC(=O)NCc3ccc(OC)cc3)C(=O)N12 (centres undefined)	3	1	9	0	i	10
Cc1cccc(-n2cc(-c3ccccc3)[nH]c2=S)c1	8	2	2	0	i	77*
